9 compounds from PubChem BioAssay (NCI) can be followed below.

Common to all, as to assay: NCI-60 one-dose screen, 48 h (100 = growth as untreated, 0 = no growth, -100 = all killed)
The subject of one assay is SN12C renal. The conditions noted are these: 10 µM unless noted.
The next assay relates to UO-31 renal. The conditions noted are these: 10 µM unless noted.
The test system of the next assay is TK-10 renal. The conditions noted are these: 10 µM unless noted.
Another assay relates to ACHN renal. The conditions noted are these: 10 µM unless noted.
For another assay, the system named is CAKI-1 renal. The conditions noted are these: 10 µM unless noted.
A further assay concerns A498 renal. Particulars: 10 µM unless noted.
The next assay relates to CCRF-CEM leukemia. Particulars: 10 µM unless noted.
Another assay relates to MOLT-4 leukemia. Particulars: 10 µM unless noted.
The test system of the next assay is RPMI-8226 leukemia. The conditions noted are these: 10 µM.
Another assay deals with OVCAR-8 ovarian. The conditions noted are these: 10 µM unless noted.
Another assay concerns OVCAR-5 ovarian. Particulars: 10 µM unless noted.
The subject of the next assay is OVCAR-4 ovarian. Particulars: 10 µM unless noted.
A further assay deals with SK-OV-3 ovarian. The conditions noted are these: 10 µM.
The subject of another assay is IGROV1 ovarian. The conditions noted are these: 10 µM unless noted.
Another assay deals with OVCAR-3 ovarian. The conditions noted are these: 10 µM unless noted.
The test system of a further assay is HS 578T breast. The conditions noted are these: 10 µM unless noted.
The next assay concerns SR leukemia. Particulars: 10 µM unless noted.
A further assay concerns NCI/ADR-RES ovarian. Particulars: 10 µM unless noted.

About 83,000 compounds went through this panel and 20% of them were active in at least one assay; those are over-represented in the sample as a whole.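 Single-dose data. Exposure time 48 hours. Values below 10 considered active.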 Unmarked numbers belong to inactive results. Active and inactive are the calls of the source.

Regarding `Cn1c2c(cc(S(=O)(=O)c3ccccc3)c1=O)CCc1c-2cnn1-c1ccccc1Cl`, the growth in the assay with SN12C renal was 97.8%; in the assay with UO-31 renal, -16% (active); with TK-10 renal, 122%; in the assay with ACHN renal, -31% (active); in the assay on CAKI-1 renal it was 54.7%; in the assay on A498 renal, 86.5%. Further, the growth with CCRF-CEM leukemia is 96.4%; in the assay on MOLT-4 leukemia it was 90.7%; with RPMI-8226 leukemia, 91.7%; with OVCAR-8 ovarian, 88.6%; in the assay on OVCAR-5 ovarian, 96.5%; in the assay on OVCAR-4 ovarian it was 101%. Moreover, the growth was 88.7% in the assay with SK-OV-3 ovarian, 107% with IGROV1 ovarian, 110% in the assay on OVCAR-3 ovarian and 117% in the assay on HS 578T breast.

On to `COc1cc2nc(SCc3cc(OC)c(OC)c(OC)c3)n(-c3ccccc3OC)c(=O)c2cc1OC`, for which the growth in the assay on SN12C renal is 98%; in the assay on UO-31 renal, 36.3%; in the assay with ACHN renal, 88.5%; with CAKI-1 renal it was 42.9%; in the assay on A498 renal it was 25.5%; with MOLT-4 leukemia, 46.8%. The growth was 23.8% in the assay with SR leukemia; 71.2% in the assay on RPMI-8226 leukemia; 84.6% in the assay on OVCAR-8 ovarian; 83.1% in the assay with OVCAR-4 ovarian; 98.2% with SK-OV-3 ovarian; 83.1% in the assay with IGROV1 ovarian. Besides, the growth is 48.2% in the assay on OVCAR-3 ovarian, 60.8% with HS 578T breast and 62.9% in the assay on NCI/ADR-RES ovarian.

With `Nc1ccccc1-c1n[nH]c(=O)[nH]c1=O`, the growth in the assay with SN12C renal is 97.7%; in the assay on UO-31 renal, 86.8%; in the assay on ACHN renal, 104%; with CAKI-1 renal, 87.5%; in the assay on A498 renal, 107%; in the assay with MOLT-4 leukemia, 106%. The growth in the assay with RPMI-8226 leukemia is 105%; in the assay with OVCAR-8 ovarian, 105%; with OVCAR-5 ovarian, 109%; in the assay on OVCAR-4 ovarian, 94.3%; in the assay with SK-OV-3 ovarian, 108%; in the assay on IGROV1 ovarian it was 108%. For the same compound, the values for the growth with OVCAR-3 ovarian, with HS 578T breast and in the assay with NCI/ADR-RES ovarian were 118%, 92.7% and 102%, respectively.

Regarding `CC(C)(C)[Si](C)(C)OC1[C@@H](O[Si](C)(C)C(C)(C)C)[C@@H](CNC(=O)NC(=O)C(F)(F)F)O[C@H]1n1cnc2c(NC(=O)Nc3ccccc3)ncnc21` (stereo not given in full), the growth with SN12C renal was 81.1%; in the assay with UO-31 renal, -24.2% (active); in the assay on ACHN renal, 76.2%; with CAKI-1 renal it was 16.6%; with A498 renal, 96.9%; in the assay with MOLT-4 leukemia it was -41.7% (active). Moreover, the growth with SR leukemia is -41.9% (active); in the assay on RPMI-8226 leukemia, 4.89% (active); in the assay on OVCAR-8 ovarian it was 82%; in the assay with OVCAR-5 ovarian, 88.8%; in the assay on OVCAR-4 ovarian it was 78.4%; in the assay with SK-OV-3 ovarian, 89.7%. For the same compound, the growth in the assay with IGROV1 ovarian was 71.2%; in the assay with OVCAR-3 ovarian it was -54.1% (active); in the assay with HS 578T breast, 49.5%; in the assay with NCI/ADR-RES ovarian, 85.5%.

Consider `COc1ccc(-n2c(SCc3cc(OC)c(OC)c(OC)c3)nc3ccc(C)cc3c2=O)c(OC)c1`, for which the growth is 45.2% with SN12C renal; 18.2% in the assay with UO-31 renal; 44.9% in the assay with ACHN renal; 13.4% in the assay with CAKI-1 renal; -16.4% (active) in the assay on A498 renal; 0% (active) in the assay with CCRF-CEM leukemia. For the same compound, the growth is 11.3% in the assay on MOLT-4 leukemia; 7.68% (active) in the assay with SR leukemia; -4.23% (active) in the assay on RPMI-8226 leukemia; 45.6% with OVCAR-8 ovarian; 43.2% with OVCAR-5 ovarian; 57.4% in the assay with OVCAR-4 ovarian. Besides, the growth was 45.3% in the assay with SK-OV-3 ovarian; 35.7% in the assay on IGROV1 ovarian; -4.61% (active) with OVCAR-3 ovarian; 6.73% (active) in the assay on HS 578T breast; 1.42% (active) in the assay on NCI/ADR-RES ovarian.

On to `Oc1cccc(Nc2nc(-c3ccccn3)cs2)c1`, for which the growth is 97.8% in the assay with SN12C renal; 73.1% with UO-31 renal; 111% with TK-10 renal; 111% in the assay with CAKI-1 renal; 85.2% in the assay on MOLT-4 leukemia; 87.8% with SR leukemia. Besides, the growth in the assay on RPMI-8226 leukemia is 81.9%; with OVCAR-8 ovarian, 106%; in the assay with OVCAR-5 ovarian, 110%; in the assay on OVCAR-4 ovarian, 101%; in the assay with SK-OV-3 ovarian, 95.2%; in the assay on IGROV1 ovarian, 100%. For the same compound, the values for the growth in the assay on OVCAR-3 ovarian and with NCI/ADR-RES ovarian were 119% and 94.6%, respectively.

With `CN1CCN(c2nc(-c3ccncc3)nc3sc4c(c23)CCCCCC4)CC1`, the growth in the assay with SN12C renal is 67.8%; in the assay on UO-31 renal, 33.7%; with ACHN renal it was 68.3%; in the assay with CAKI-1 renal it was 46.7%; with A498 renal it was 31.7%; in the assay with CCRF-CEM leukemia, 79.5%. Moreover, the growth was 32.5% in the assay on SR leukemia; 69% in the assay on RPMI-8226 leukemia; 82.9% with OVCAR-8 ovarian; 81.3% with OVCAR-5 ovarian; 71.7% in the assay on OVCAR-4 ovarian; 72.9% in the assay with SK-OV-3 ovarian. Further, the growth with IGROV1 ovarian is 76.2%; in the assay with OVCAR-3 ovarian it was 93.5%; with HS 578T breast, 5.17% (active); with NCI/ADR-RES ovarian, 64.9%.

As to `O=C(NCc1ccco1)C1CCN(S(=O)(=O)c2ccc(Cl)cc2)CC1`, the growth was 78.3% with SN12C renal; 57.5% with UO-31 renal; 104% in the assay with TK-10 renal; 83.5% in the assay on ACHN renal; 70.4% with CAKI-1 renal; 59% with A498 renal. The growth in the assay on CCRF-CEM leukemia is -22.6% (active); in the assay on MOLT-4 leukemia it was 47.2%; in the assay on SR leukemia, 19.5%; in the assay with RPMI-8226 leukemia it was -24.6% (active); with OVCAR-8 ovarian, 80.4%; in the assay with OVCAR-5 ovarian, 103%. For the same compound, the growth in the assay on SK-OV-3 ovarian is 94.5%; in the assay on OVCAR-3 ovarian, -64.7% (active); in the assay on HS 578T breast, 68.9%; in the assay with NCI/ADR-RES ovarian it was 66.6%.

Consider `C=CC(=O)N1CC2(CC(n3nc(-c4ccc(Oc5ccccc5)cc4)c4c(N)ncnc43)C2)C1`, for which the growth was 17.1% in the assay with SN12C renal; 15.2% in the assay with UO-31 renal; 5.33% (active) in the assay with ACHN renal; 8.28% (active) in the assay on CAKI-1 renal; -71.7% (active) in the assay on A498 renal; 54.3% in the assay on CCRF-CEM leukemia. In addition, the growth with MOLT-4 leukemia is 17%; with RPMI-8226 leukemia, 41%; in the assay with OVCAR-8 ovarian it was 28.7%; with OVCAR-4 ovarian, 27.4%; in the assay with SK-OV-3 ovarian it was 5.31% (active); in the assay with IGROV1 ovarian it was 10.7%. The growth in the assay with OVCAR-3 ovarian is 30.9%; with HS 578T breast, -11.6% (active); in the assay on NCI/ADR-RES ovarian, 41.6%.
